IL-1B inflam inh: inhibitors of inflammasome signaling (IL-1 beta secretion); THP-1 LPS/ATP IL-1B secretion, AlphaLISA, 16 h; active compounds read low; actives 4.7% (n = 360,000); activity change, % at 57.5 µM; AID 743279; in the data active = activity change below about -50%; inconclusive = mostly about -30% to -49%
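THP-1 cells pretreated 1 hr with compounds (up to 57.5 uM final), then stimulated with LPS (250 ng/mL final) plus ATP (1.25 mM final); secreted IL-1B measured by AlphaLISA after 16 hr, decreased signal indicating inhibition.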
HT1080 IDH1KD tx: toxicity to HT-1080 IDH1 knockdown cells (counter line); HT-1080 IDH1 knockdown viability, ATP luminescence, 48 h; Potency, µM (series often up to 46.1 µM), for inactives: at the top dose activity, negative = toxicity, actives largely listed as cytotoxic; actives 2% (n = 360,000);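 also: potency is read from the fitted curve at half-maximal effect; 0% = DMSO wells and -100% = cell-free medium wells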
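Viability of IDH1-knockdown HT-1080 fibrosarcoma cells was assessed by CellTiter-Glo after 48 h at 37 °C with titrated compound; concentration-effect curves were classified by fit quality and response size.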
HT1080-NT tox: kills 2HG-producing HT-1080-NT fibrosarcoma cells; HT-1080-NT fibrosarcoma viability, CellTiter-Glo ATP luminescence, 48 h; Potency, µM (doses to about 46.1 µM), for inactives: at the highest dose activity, negative = less viability, actives largely listed as cytotoxic; actives 1.6% (n = 360,000); AID 686970;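 also: NT is the 2HG producing partner of a matched IDH1 knockdown line; potency is read from the fitted curve at half-maximal effect; 0% = DMSO-treated cells and -100% = media-only wells without cells; nearly all actives have a fitted effect of over 55% in size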
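Viability by CellTiter-Glo luminescence after 48 h compound exposure at 37C of HT-1080-NT cells (750/well, RPMI, 5% FBS). % activity scaled between DMSO wells and medium-only wells, then curve-fitted and categorized by curve class.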
TDP1 cell noCPT: qHTS for Inhibitors of human tyrosyl-DNA phosphodiesterase 1 (TDP1): qHTS in cells in absence of CPT; DT40 Tdp1-/- hTDP1 cells, no CPT, ATP luminescence, 48 h; Potency, µM (doses to about 46.2 µM), without a hit: at the highest dose activity change, negative = growth inhibition, hits mostly inhibitors; actives 15% (n = 420,000); AID 686978, 2013; also: potency is read from the fitted curve at half-maximal effect; nearly all actives have a fitted effect of over 55% in size
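Compound effects on proliferation are scored in DT40 Tdp1-/-;hTDP1 cells in the absence of CPT. ATP levels (CellTiter-Glo luminescence) are recorded after a ≥48 hr, 37 °C incubation.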
uPA generation: inhibitors of cell surface uPA generation | cell surface uPA generation assay, qHTS | actives 0.31% (n = 330,000) | AID 540303 | Potency, µM (titrated, usually from 38.3 µM), for inactives: at the top dose activity change, negative = inhibition, hits mostly inhibitors; active = well fitted inhibition curve with a large enough effect; inconclusive = small, poorly fitted or top-dose-only effect; inactive = no such curve, though single readings can be large or run the other way; tested in mouse RAW 264.7 cells; also: potency is read from the fitted curve at half-maximal effect; nearly all actives have a fitted effect of over 55% in size
DT40 TDP1 CPT: growth inhibition of DT40 Tdp1-/-;hTDP1 cells with camptothecin (screen for TDP1 inhibitors); chicken DT40 Tdp1-/-;hTDP1 cells + 20 nM CPT, ATP luminescence, 48 h; actives 12% (n = 420,000); Potency, µM (titrated, usually from 46.2 µM), without a hit: at the highest dose activity change, negative = growth inhibition, hits mostly inhibitors; also: potency is read from the fitted curve at half-maximal effect; nearly all actives have a fitted effect of over 55% in size
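Chicken DT40 Tdp1-/- cells stably complemented with human TDP1 were seeded at 400 cells/well in medium containing 20 nM camptothecin, exposed to pin-transferred compounds, and grown at 37 °C for at least 48 hr. Viability was read as ATP luminescence.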
* marks the source's active call; other numbers are inactive results; i = inactive; ? = inconclusive; . = no result shown. This is a sample that favours compounds with a hit; in the whole collection about 19% have one here. Unless noted, calls follow the shape of the dose curve; as a rule, active = well fitted curve in the direction sought with a large enough effect; inconclusive = small, poorly fitted or top-dose-only effect, or another doubt; inactive = no such curve, though single readings can be large; an effect the other way counts as inactive or inconclusive. Unless noted, % is scaled to controls: 0 for no effect and ±100 for the full control effect.

SMILES	IL-1B inflam inh	HT1080 IDH1KD tx	HT1080-NT tox	TDP1 cell noCPT	uPA generation	DT40 TDP1 CPT
COC(=O)[C@@]12C[C@@H](CC(=O)N3CCCC3)C(=O)N(Cc3ccccc3)C1=CCC(C)(C)C2	25	-18%	5%	?	.	23µM*
OCCN1CCN(c2nc(-c3ccccc3)nc3c2oc2ccccc23)CC1	.	?	23µM*	16µM*	-8%	?
CCOc1ccc(N2C(=O)CC(SCC(=O)O)C2=O)cc1 (stereo not given)	?	25%	19%	-1%	-1%	-6%
O=C(Cc1ccc(Cl)cc1)NCCc1csc2nc(-c3ccccc3F)nn12	.	.	.	-13%	.	-25%
COc1ccccc1C(=O)Nc1ccc(CN2CCCCC2)cc1	-4	-1%	0%	-8%	-5%	20%
COc1ccc(Oc2ncc3ncc(=O)n(-c4ccc(OC)cc4)c3n2)cc1	.	.	.	-26%	.	-5%
COC(=O)c1ccc2nc(-c3cccc(Br)c3)c(Cc3cccc(F)c3)n2c1	36	16%	18%	?	.	?
CCC(=O)Nc1nc2ccc(NC(=O)c3cc(OC)c(OC)c(OC)c3)cc2s1	-52*	-16%	-26%	21µM*	-4%	?
O=C(O)c1ccc(Nc2nc(-c3ccccc3)nc3ccccc23)cc1	10	-16%	-27%	21µM*	7%	23µM*
O=C(NCCc1ccc(Cl)cc1)C1CCCN1C(=O)Nc1ccc(F)cc1 (stereo not given)	-11	-10%	-1%	20%	?	-16%
Cc1ccc(S(=O)(=O)NCCc2cc3ccc(C)cc3[nH]c2=O)cc1	20	-11%	4%	-26%	5%	-23%
CC(C)(C)NC[C@@H](O)COc1nsnc1N1CCOCC1	.	.	.	3%	.	0%
O=C(CCc1nnc2n(Cc3ccc(F)cc3)c(=O)c3ccccc3n12)NCCN1CCOCC1	-14	-3%	-3%	-7%	-2%	-30%
CCCCCCOC(=O)c1ccccc1NC(=O)/C=C/C(=O)O	-100*	-16%	-12%	?	-4%	16µM*
CC1(C)COC(/C=C/c2cccc([N+](=O)[O-])c2)=N1	-107*	?	?	12µM*	-18%	?
COc1ccccc1NC(=S)NCCc1ccccc1	-3	-2%	-3%	21µM*	-4%	-4%
COCCN(C(=O)COC(=O)/C=C/c1ccc(C(F)(F)F)cc1)c1c(N)n(Cc2ccccc2)c(=O)[nH]c1=O	-2	-7%	-11%	21µM*	1%	21µM*
COc1ccccc1-c1csc(C(O)c2cccc(Cl)c2)n1 (stereo not given)	-4	-5%	4%	?	.	21µM*
COc1cc(CNn2nnnc2N)cc(Br)c1OCc1c(Cl)cccc1Cl	19	?	-9%	21µM*	-4%	18µM*
CC(OC(=O)c1ccc(O)cc1)C(=O)Nc1ccc(Oc2ccccc2)cc1 (stereo not given)	-16	-12%	-4%	21µM*	2%	?
COC(=O)c1ccccc1NC(=O)N1CCC(N2CCN(Cc3ccc(F)cc3)C(=O)C2=O)CC1	.	.	.	-1%	.	3%
CCOC(=O)N1CCN(C(=O)CSCC(=O)N=c2sc3ccccc3n2C)CC1	-18	8%	12%	?	3%	16µM*
COc1cc(CN(C(=O)c2cccc(C)c2)c2ccccn2)cc(OC)c1OC	.	.	.	13µM*	.	13µM*
O=c1[nH]c2cc3ccccc3cc2nc1C(F)(F)F	-3	1%	-5%	-1%	-2%	-11%
COc1cccc(-c2cncnc2NCc2cnc(C)cn2)c1	.	.	.	3.7µM*	.	4.6µM*
SMILES	IL-1B inflam inh	HT1080 IDH1KD tx	HT1080-NT tox	TDP1 cell noCPT	uPA generation	DT40 TDP1 CPT
NC(=O)c1ccc(N2CCN(c3ccccc3O)CC2)c([N+](=O)[O-])c1	13	-2%	2%	?	3%	-22%
CCOc1ccc(/C=N/NC(=O)CNC(=O)c2ccc(S(=O)(=O)N3CCOCC3)cc2)cc1	4	-29%	-19%	-28%	5%	-22%
CCC(=O)c1ccc2c(c1)OCCO2	-6	6%	6%	3%	5%	-21%
S=c1nc[nH]c2c1ncn2C1CCCO1 (stereo not given)	4	8.2µM*	4.6µM*	?	0%	-20%
Cc1cccc(Nc2c3c(nc4ncnn24)CCC3)c1	25	-7%	-22%	?	15%	-28%
CC(=O)c1ccc(NC(=O)c2cn(C)c(=O)c3ccccc23)cc1	17	5%	7%	?	.	?
C[n+]1ccnc2ccccc21	.	.	.	4µM*	.	1.4µM*
Cc1cccc(N2C(=O)C=CC2=O)c1	-9	7%	3%	4.6µM*	-3%	2.6µM*
CCN1CCN(C(=O)c2ccc3c(c2)N(Cc2cc(C)ccc2C)C(=O)c2ccccc2S3(=O)=O)CC1	.	.	.	-27%	.	-3%
Cc1cccc(C)c1OCC(O)CN1CCc2ccccc2C1 (stereo not given)	12	?	?	6.5µM*	0%	4.6µM*
Cc1cccc2c1-c1sc(C(=O)N3CCN(c4cccc(Cl)c4)CC3)cc1CO2	.	.	.	-16%	.	-15%
C=CCNc1ncnc2c1ncn2[C@H]1CN(Cc2ccccc2)C[C@@H](COC(C)=O)O1	-27	9%	1%	-23%	.	?
CCN(c1ccccc1)S(=O)(=O)c1ccc(NC(=O)c2nc(S(C)(=O)=O)ncc2Cl)cc1	-97*	16µM*	18µM*	1µM*	?	1.2µM*
Cc1ccccc1Cn1nnc2c(=O)[nH]c(C3CCCN(C(=O)c4ccc(C(C)(C)C)cc4)C3)nc21 (stereo not given)	.	.	.	26µM*	.	?
CCC1CN(C(=O)NCc2cccc(OC)c2)c2ccccc2O1 (stereo not given)	10	-5%	1%	15µM*	3%	?
O=C(Nc1ccnn1C1CCN(C2CCOCC2)CC1)c1cccc(F)c1	0	0%	-2%	20%	-14%	1%

Screening results as filed in PubChem BioAssay.
